From PubChem BioAssay AID602143 (Vanderbilt Specialized Chemistry Center, 2011)
Calls of active or inactive are those of the source. No stated cut-off is given here; in the data, active means remaining activity below about 50%; inactive means the rest.

The compounds below were run against Phospholipase D2 (Homo sapiens) (UniProt O14939) (assay: cellular phospholipase D2 activity inhibition – cell-based, HEK293, single concentration (AID 602143;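 further: tested at 200 nM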)). Conditions: HEK293 cellular PLD2 activity, percent of control; active compounds read low.
Sequence of Phospholipase D2 (Homo sapiens) (O14939 whole entry, looked up): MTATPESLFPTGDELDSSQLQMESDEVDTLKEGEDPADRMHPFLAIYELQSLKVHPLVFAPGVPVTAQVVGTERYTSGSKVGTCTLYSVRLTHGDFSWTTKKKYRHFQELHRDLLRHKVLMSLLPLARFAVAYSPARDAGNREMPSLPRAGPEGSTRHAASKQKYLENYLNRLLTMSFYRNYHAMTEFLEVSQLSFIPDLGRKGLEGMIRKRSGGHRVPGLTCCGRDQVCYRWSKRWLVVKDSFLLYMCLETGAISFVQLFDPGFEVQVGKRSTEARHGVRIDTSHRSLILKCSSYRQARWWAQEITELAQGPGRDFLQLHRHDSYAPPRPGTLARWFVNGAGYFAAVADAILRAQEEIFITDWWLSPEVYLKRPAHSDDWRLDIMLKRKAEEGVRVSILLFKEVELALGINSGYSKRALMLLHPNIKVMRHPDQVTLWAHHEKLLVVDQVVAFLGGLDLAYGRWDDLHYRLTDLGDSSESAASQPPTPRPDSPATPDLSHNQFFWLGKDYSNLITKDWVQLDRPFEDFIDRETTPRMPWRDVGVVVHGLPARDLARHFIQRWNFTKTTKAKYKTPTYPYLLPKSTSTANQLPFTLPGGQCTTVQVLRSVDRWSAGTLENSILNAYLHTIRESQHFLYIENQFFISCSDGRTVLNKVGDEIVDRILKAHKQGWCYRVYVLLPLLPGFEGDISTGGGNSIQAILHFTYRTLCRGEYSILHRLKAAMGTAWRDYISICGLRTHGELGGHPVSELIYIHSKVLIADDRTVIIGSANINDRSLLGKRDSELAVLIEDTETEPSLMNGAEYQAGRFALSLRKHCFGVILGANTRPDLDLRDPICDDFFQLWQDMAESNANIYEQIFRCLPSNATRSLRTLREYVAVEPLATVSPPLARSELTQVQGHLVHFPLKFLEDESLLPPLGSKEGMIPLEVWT
Sequence of Phospholipase D2 (Homo sapiens) (O14939 whole entry, looked up): as above
`COc1cccc(C(=O)NCCN2CCC(n3c(=O)[nH]c4ccccc43)CC2)n1` was tested, and the remaining activity was 72.5% (inactive). In the case of `O=c1[nH]c2ccccc2n1C1CCN(CCNS(=O)(=O)c2ccccc2[N+](=O)[O-])CC1`, the remaining activity is reported as 108% (inactive). For `O=C(NCCN1CCC(n2c(=O)[nH]c3cc(Cl)ccc32)CC1)c1ccc(Cl)cc1`, the remaining activity was 56.9% (inactive). With `O=C(N[C@@H](Cc1ccccc1)CN1CCC(n2c(=O)[nH]c3ccccc32)CC1)c1ccc(F)c(F)c1` the remaining activity was 124% (inactive). `O=C(NCCN1CCC(n2c(=O)[nH]c3ccccc32)CC1)c1cc2ccc3ccccc3c2c2ccccc12` was tested, and the remaining activity was 109% (inactive). For `C[C@@H](CN1CCC2(CC1)CCN(C)C2=O)NC(=O)c1ccc2ccccc2c1`, the remaining activity was 135% (inactive). `O=c1[nH]c2ccccc2n1C1CCN(CCNC(=S)Nc2ccccn2)CC1` was tested, and the remaining activity was 72.7% (inactive). `O=C(c1ccc(Cl)cc1)N1CCC(n2c(=O)[nH]c3cc(Cl)ccc32)CC1` was tested, and the remaining activity was 60.2% (inactive). In the case of `O=C(NCCN1CCC(C(=O)NCCc2ccccn2)CC1)c1ccc2ccccc2c1`, the remaining activity is reported as 100% (inactive). With `Cn1c(C(=O)NCCN2CCN(c3ccncc3)CC2)cc2ccccc21` the remaining activity was 109% (inactive). In the case of `C[C@@H](CN1CCC2(C=Cc3ccccc32)CC1)NC(=O)c1cnc2ccccc2c1`, the remaining activity is reported as 77.4% (inactive). With `CS(=O)(=O)N1CC2(CCN(CCNC(=O)c3cnc4ccccc4c3)CC2)c2ccccc21` the remaining activity was 83.7% (inactive). With `O=C(NCCN1CCC(n2c(=O)[nH]c3ccccc32)CC1)C1(c2ccccc2)CCC1` the remaining activity was 86.3% (inactive). With `Cc1ccc(C(=O)N[C@@H](C)CN2CCC(n3c(=O)[nH]c4c(F)cccc43)CC2)cc1` the remaining activity was 98.2% (inactive). With `O=C(NCCN1CCC2(C=Cc3ccccc32)CC1)c1cnc2ccccc2c1` the remaining activity was 92.4% (inactive). With `O=C(NCCN1CCC(n2c(=O)[nH]c3ccccc32)CC1)c1cccc(F)n1` the remaining activity was 74.5% (inactive). In the case of `O=C(NCCN1CCC(n2c(=O)[nH]c3ccccc32)CC1)c1ccc2c(ccc3ccc4ccccc4c32)c1`, the remaining activity is reported as 96.7% (inactive). In the case of `CC(C)[C@@H](CN1CCC(n2c(=O)[nH]c3ccccc32)CC1)NC(=O)c1cc2cc(F)ccc2[nH]1`, the remaining activity is reported as 79.5% (inactive). In the case of `Cc1ccc(C(=O)N[C@@H](C)CN2CCC(n3c(=O)[nH]c4ccc(F)cc43)CC2)cc1`, the remaining activity is reported as 64% (inactive). With `O=c1[nH]c2ccccc2n1C1CCN(CCNC(=S)Nc2ccccc2F)CC1` the remaining activity was 87.4% (inactive). For `O=C(NCCN1CCC2(CC1)CNc1ccccc12)C1CC1c1ccccc1` (configuration not stated), the remaining activity was 91.2% (inactive). In the case of `C[C@H](CN1CCC2(CC1)CNc1ccccc12)NC(=O)c1ccc2ccccc2c1`, the remaining activity is reported as 53.8% (inactive). `Cc1ccccc1NC(=S)NCCN1CCC(n2c(=O)[nH]c3ccccc32)CC1` was tested, and the remaining activity was 145% (inactive). With `O=C(NCCN1CCN(c2ccncc2)CC1)c1ccc(F)cc1` the remaining activity was 102% (inactive). `C[C@@H](CN1CCC(n2c(=O)[nH]c3ccc(F)cc32)CC1)NC(=O)c1ccc(F)cc1` was tested, and the remaining activity was 66.8% (inactive). With `COc1cccc(N2CCN(CCNC(=O)c3ccc4ccccc4c3)CC2)c1` the remaining activity was 77.4% (inactive). For `COc1cccc(N2CCN(CCNC(=O)c3ccc(F)cc3)CC2)c1`, the remaining activity was 100% (inactive). With `C[C@H](CN1CCC2(CC1)CNCc1ccccc12)NC(=O)c1cnc2ccccc2c1` the remaining activity was 100% (inactive). For `C[C@H](CN1CCC2(CC1)CNc1ccccc12)NC(=O)c1cnc2ccccc2c1`, the remaining activity was 104% (inactive). In the case of `C[C@@H](CN1CCC2(CC1)CCN(C)C2=O)NC(=O)c1cnc2ccccc2c1`, the remaining activity is reported as 113% (inactive). In the case of `C[C@@H](CN1CCC(n2c(=O)[nH]c3ccccc32)CC1)NC(=O)C1C[C@H]1c1ccccc1` (some centres not stated), the remaining activity is reported as 105% (inactive). With `O=C(NCCN1CCC(n2c(=O)[nH]c3ccccc32)CC1)C1CCCCCC1` the remaining activity was 104% (inactive). `O=C(NCCN1CCN(c2ccncc2)CC1)c1c2ccccc2cc2ccccc12` was tested, and the remaining activity was 127% (inactive). For `Cn1c(C2CCN(CCN)CC2)nc2ccccc21` (tested in a mixture with another compound), the remaining activity was 117% (inactive). `O=C(NCCN1CCC(n2c(=O)n(C(=O)c3ccc(Cl)cc3)c3ccccc32)CC1)c1ccc(Cl)cc1` was tested, and the remaining activity was 64.5% (inactive). For `C[C@@H](CN1CCC(n2c(=O)[nH]c3cc(I)ccc32)CC1)NC(=O)C1CC1c1ccccc1` (some centres not stated), the remaining activity was 99.2% (inactive). For `O=C(c1ccc(Cl)cc1)N1CCC2(CC1)C(=O)NCN2c1ccccc1`, the remaining activity was 69.9% (inactive).
